Experimental data published in PubChem BioAssay (Tox21).
Values joined by “and” are separate entries in the source; they are usually repeats but may differ in a detail not shown here. Identical values can stand only once. Results filed as inconclusive are left out. More than one record can exist for a structure, and the calls need not agree. Active and inactive are the calls of the source. The call rests on the fitted dose curve; in most records, active means well fitted curve in the direction sought with a large enough effect in the repeat runs; inconclusive means weak or mixed curves; inactive means no such curve, though single readings can be large; an effect the other way counts as inactive or inconclusive.

Key:
[1] = Human pregnane X receptor (PXR) small molecule agonists, qHTS cell viability counter screen (AID 1346977); further: nearly all actives have a fitted effect of over 50% in size; further: potency means the concentration at half of the fitted maximal effect
Outline: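 PXR-Luc HepG2 cells (2,000/well, 5% charcoal-stripped FBS) preincubated 5 hr, then exposed to compounds 24 hr at 37 C. Viability read in the same wells by CellTiter-Fluor fluorescence, reagent added at 23 hr, 1 hr incubation.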

[2] = Caspase-3/7 induction in HepG2 cells by small molecules, qHTS assay (AID 1346978); further: nearly all actives have a fitted effect of over 15% in size; further: potency means the concentration at half of the fitted maximal effect
Outline: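 Wild-type HepG2 cells (2,000/well) were settled 5 h at 37 C, 5% CO2, then exposed to compounds in DMSO for 17 h. Caspase-3/7 activity was read by luminescence 30 min after adding Caspase-Glo 3/7 reagent at room temperature.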

[3] = Caspase-3/7 induction in CHO-K1 cells by small molecules, qHTS cell viability counter screen (AID 1346979); further: nearly all actives have a fitted effect of over 35% in size; further: potency means the concentration at half of the fitted maximal effect
Outline: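 Wild-type CHO-K1 cells (1,500/well) treated with compound after 5 h plating; after 16 h at 37C, viability read as CellTiter-Fluor fluorescence following 1 h reagent incubation, in the same wells as the caspase read.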

[4] = Caspase-3/7 induction in CHO-K1 cells by small molecules, qHTS assay (AID 1346980); further: nearly all actives have a fitted effect of over 15% in size
Outline: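 Wild-type cells were seeded at 1,500 per well and settled 5 hr at 37 C, 5% CO2, then exposed to DMSO-dissolved compounds for 17 hr. Caspase-Glo 3/7 reagent was added, and luminescence was read after 30min at room temperature.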

[5] = Caspase-3/7 induction in HepG2 cells by small molecules, qHTS cell viability counter screen (AID 1346981); further: nearly all actives have a fitted effect of over 30% in size; further: potency means the concentration at half of the fitted maximal effect
Outline: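 Fluorescence read-out of live-cell protease activity (CellTiter-Fluor) after 1 hr with reagent. This was measured in the same wells as the caspase-3/7 luminescence, on HepG2 cells exposed to DMSO-dissolved compounds for 16 hr at 37 C.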

[6] = target: Nuclear receptor subfamily 1 group I member 2 (Homo sapiens) (UniProt O75469); test: Human pregnane X receptor (PXR) small molecule agonists, qHTS assay (AID 1346982); further: nearly all actives have a fitted effect of over 35% in size; further: potency means the concentration at half of the fitted maximal effect
Outline: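 HepG2 PXR-Luc reporter line, 5% charcoal-stripped FBS; 5 hr pre-incubation, compound (DMSO) 24 hr at 37 C/5% CO2; ONE-Glo 30 min RT; luminescence read-out.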

[7] = target: Cytochrome P450 2D6 (Homo sapiens) (UniProt P10635); test: Cytochrome P450 Family 2 Subfamily D Member 6 (CYP2D6) small molecule antagonists: luciferase reporter qHTS assay (AID 1671196); further: nearly all actives have a fitted effect of over 50% in size; further: potency means the concentration at half of the fitted maximal effect
Outline: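 Luminogenic proluciferin substrate, CYP2D6 enzyme; 10 min RT preincubation with compound, NADPH regeneration system added, 1 h RT. Stop/detection reagent, 20 min RT, luminescence read (RLU). Signal proportional to CYP activity.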

[8] = target: Cytochrome P450 2C19 (Homo sapiens) (UniProt P33261); test: Cytochrome P450 Family 2 Subfamily C Member 19 (CYP2C19) small molecule antagonists: luciferase reporter qHTS assay (AID 1671197); further: nearly all actives have a fitted effect of over 65% in size; further: potency means the concentration at half of the fitted maximal effect
Outline: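 First, compounds are pinned into enzyme-substrate mix and held 10 min at room temperature. Second, NADPH regeneration solution is added and plates incubate 1 h at 37C. Third, detection reagent is added and luminescence read after 20 min.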

[9] = target: Cytochrome P450 2C9 (Homo sapiens) (UniProt P11712); test: Cytochrome P450 Family 2 Subfamily C Member 9 (CYP2C9) small molecule antagonists: luciferase reporter qHTS assay (AID 1671198); further: nearly all actives have a fitted effect of over 50% in size; further: potency means the concentration at half of the fitted maximal effect
Outline: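 CYP2C9 activity was measured with a P450-Glo proluciferin substrate. Enzyme–substrate mix was held with compound for 10 min at room temperature, then NADPH regeneration solution was added for 1 h at 37C. Luciferin product was read as luminescence.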

[10] = target: Cytochrome P450 1A2 (Homo sapiens) (UniProt P05177); test: Cytochrome P450 Family 1 Subfamily A Member 2 (CYP1A2) small molecule antagonists: luciferase reporter qHTS assay (AID 1671199); further: nearly all actives have a fitted effect of over 50% in size; further: potency means the concentration at half of the fitted maximal effect
Outline: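 Luminescence readout (relative luminescence units) after luciferin detection reagent, 20 min RT. Preceded by 1 h room-temperature CYP1A2 reaction with NADPH regeneration solution following 10 min compound preincubation with enzyme and proluciferin substrate. Furafylline positive control.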

[11] = target: Voltage-gated inwardly rectifying potassium channel KCNH2 (Homo sapiens) (UniProt Q12809); test: Human Ether-a-go-go-Related Gene (hERG) channel small molecule antagonists: fluorescence cell-based qHTS assay (AID 1671200); further: nearly all actives have a fitted effect of over 50% in size; further: potency means the concentration at half of the fitted maximal effect
Outline: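 hERG-U2OS cells plated overnight at 37 C, loaded with FluxOR II dye 1 h at RT in dark; after 10 min, thallium stimulus added. Fluorescence (480/540 nm) read kinetically for 2 min at 1 s intervals.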

[12] = target: Cytochrome P450 3A4 (Homo sapiens) (UniProt P08684); test: Cytochrome P450 Family 3 Subfamily A Member 4 (CYP3A4) small molecule antagonists: luciferase reporter qHTS assay (AID 1671201); further: nearly all actives have a fitted effect of over 50% in size; further: potency means the concentration at half of the fitted maximal effect
Outline: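 P450-Glo CYP3A4 luminescent assay: compounds preincubated 10 min at room temperature with enzyme and proluciferin substrate, NADPH regeneration added, 1 h room-temperature reaction, stopped with luciferin detection reagent; luminescence read after 20 min. Ketoconazole positive control.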

[13] = target: Nuclear receptor subfamily 1 group I member 2 (Rattus norvegicus) (UniProt Q9R1A7); test: Rat pregnane X receptor (rPXR) activation by small molecules, qHTS assay (AID 1346983); details: rPXR luciferase reporter cells, One-Glo luminescence, 24 h; stronger effect = higher value; further: nearly all actives have a fitted effect of over 20% in size
Outline: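 Cell-based rPXR luciferase reporter assay, 2,000 cells per well, rested 5hr at 37 C before compound addition in DMSO, then 24 hr at 37 C. One-Glo reagent was added and luminescence read after 30 min at room temperature.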

[14] = target: Nuclear receptor subfamily 1 group I member 2 (Homo sapiens) (UniProt O75469); test: CYP3A4 induction through human pregnane X receptor (PXR) by small molecules, qHTS assay (AID 1346984); further: nearly all actives have a fitted effect of over 40% in size
Outline: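 HepG2-derived DPX-2 line carrying PXR plus a CYP3A4-promoter luciferase reporter; cells plated 5 hr, compound-exposed 24 hr at 37C. CYP3A4 activity probed with 3uM (final) Luciferin-IPA for 3hr, then luciferase read after One-Glo.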

[15] = target: Nuclear receptor subfamily 1 group I member 2 (Homo sapiens) (UniProt O75469); test: Human pregnane X receptor (PXR) activation by small molecules, qHTS assay (AID 1346985); further: nearly all actives have a fitted effect of over 40% in size; further: potency means the concentration at half of the fitted maximal effect
Outline: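 DPX-2 cells (HepG2 co-transfected with a PXR response element and a CYP3A4-promoter luciferase construct) were seeded at 2,000 per well, rested 5 hr at 37C, then exposed to DMSO-dissolved compounds for 24 hr. Activation was read as luciferase luminescence.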
On the % scale 0 is the no-effect control and ±100 the full control effect.

Voltage-gated inwardly rectifying potassium channel KCNH2 (Homo sapiens), sequence (Q12809 whole entry, looked up): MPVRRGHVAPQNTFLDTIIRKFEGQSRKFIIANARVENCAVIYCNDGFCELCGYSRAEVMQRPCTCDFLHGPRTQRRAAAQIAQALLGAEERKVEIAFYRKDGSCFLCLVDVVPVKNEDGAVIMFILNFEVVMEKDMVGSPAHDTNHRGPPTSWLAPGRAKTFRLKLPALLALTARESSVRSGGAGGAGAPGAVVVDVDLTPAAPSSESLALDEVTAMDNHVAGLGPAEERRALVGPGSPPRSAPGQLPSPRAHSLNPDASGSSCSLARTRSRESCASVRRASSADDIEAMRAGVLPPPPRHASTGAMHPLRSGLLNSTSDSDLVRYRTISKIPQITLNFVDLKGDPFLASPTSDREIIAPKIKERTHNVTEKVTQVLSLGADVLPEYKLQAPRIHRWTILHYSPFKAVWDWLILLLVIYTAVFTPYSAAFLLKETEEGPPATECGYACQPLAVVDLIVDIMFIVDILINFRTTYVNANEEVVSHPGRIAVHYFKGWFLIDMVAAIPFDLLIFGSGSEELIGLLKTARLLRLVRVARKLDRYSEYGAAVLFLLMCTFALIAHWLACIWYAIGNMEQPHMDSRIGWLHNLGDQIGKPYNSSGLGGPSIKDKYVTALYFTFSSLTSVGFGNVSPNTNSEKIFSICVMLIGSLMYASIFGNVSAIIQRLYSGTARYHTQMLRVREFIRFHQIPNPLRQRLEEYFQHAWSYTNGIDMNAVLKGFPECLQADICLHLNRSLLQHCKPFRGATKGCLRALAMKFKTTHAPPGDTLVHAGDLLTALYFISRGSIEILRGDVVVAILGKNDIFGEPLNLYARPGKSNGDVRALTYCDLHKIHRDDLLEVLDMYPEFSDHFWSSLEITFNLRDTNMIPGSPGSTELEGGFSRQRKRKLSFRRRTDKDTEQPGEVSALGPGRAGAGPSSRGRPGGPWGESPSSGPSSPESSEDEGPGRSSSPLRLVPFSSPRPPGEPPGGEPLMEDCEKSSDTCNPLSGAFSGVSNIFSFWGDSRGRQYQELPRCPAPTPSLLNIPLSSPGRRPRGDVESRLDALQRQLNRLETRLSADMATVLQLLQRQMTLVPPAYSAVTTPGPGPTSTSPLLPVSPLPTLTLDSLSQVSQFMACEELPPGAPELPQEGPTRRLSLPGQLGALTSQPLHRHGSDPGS
Nuclear receptor subfamily 1 group I member 2 (Homo sapiens), sequence (O75469 whole entry, looked up): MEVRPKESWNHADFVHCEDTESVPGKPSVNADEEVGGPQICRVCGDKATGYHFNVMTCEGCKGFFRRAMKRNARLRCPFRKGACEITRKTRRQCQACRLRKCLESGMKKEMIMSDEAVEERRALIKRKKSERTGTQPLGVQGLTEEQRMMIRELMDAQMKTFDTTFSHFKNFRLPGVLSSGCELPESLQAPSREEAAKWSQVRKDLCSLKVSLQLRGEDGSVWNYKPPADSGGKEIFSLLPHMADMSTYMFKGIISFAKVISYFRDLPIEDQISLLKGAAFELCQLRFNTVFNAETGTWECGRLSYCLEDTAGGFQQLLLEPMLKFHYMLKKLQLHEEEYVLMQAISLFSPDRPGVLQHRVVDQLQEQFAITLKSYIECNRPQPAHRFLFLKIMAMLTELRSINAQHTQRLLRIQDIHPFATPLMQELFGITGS
Cytochrome P450 2C19 (Homo sapiens), sequence (P33261 whole entry, looked up): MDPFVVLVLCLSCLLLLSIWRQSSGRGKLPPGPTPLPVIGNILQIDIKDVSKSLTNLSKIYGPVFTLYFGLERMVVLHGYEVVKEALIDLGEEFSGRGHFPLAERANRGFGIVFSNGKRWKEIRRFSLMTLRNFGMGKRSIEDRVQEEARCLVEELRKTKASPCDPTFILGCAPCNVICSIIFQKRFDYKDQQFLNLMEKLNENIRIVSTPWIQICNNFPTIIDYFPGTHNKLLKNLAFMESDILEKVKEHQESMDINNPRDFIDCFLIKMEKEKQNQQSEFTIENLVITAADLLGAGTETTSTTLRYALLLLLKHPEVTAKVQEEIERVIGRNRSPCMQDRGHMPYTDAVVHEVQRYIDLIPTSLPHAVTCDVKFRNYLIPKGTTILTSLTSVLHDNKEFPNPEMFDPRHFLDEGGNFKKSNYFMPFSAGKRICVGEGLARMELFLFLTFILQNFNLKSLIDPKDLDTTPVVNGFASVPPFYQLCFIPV
Cytochrome P450 2D6 (Homo sapiens), sequence (P10635 whole entry, looked up): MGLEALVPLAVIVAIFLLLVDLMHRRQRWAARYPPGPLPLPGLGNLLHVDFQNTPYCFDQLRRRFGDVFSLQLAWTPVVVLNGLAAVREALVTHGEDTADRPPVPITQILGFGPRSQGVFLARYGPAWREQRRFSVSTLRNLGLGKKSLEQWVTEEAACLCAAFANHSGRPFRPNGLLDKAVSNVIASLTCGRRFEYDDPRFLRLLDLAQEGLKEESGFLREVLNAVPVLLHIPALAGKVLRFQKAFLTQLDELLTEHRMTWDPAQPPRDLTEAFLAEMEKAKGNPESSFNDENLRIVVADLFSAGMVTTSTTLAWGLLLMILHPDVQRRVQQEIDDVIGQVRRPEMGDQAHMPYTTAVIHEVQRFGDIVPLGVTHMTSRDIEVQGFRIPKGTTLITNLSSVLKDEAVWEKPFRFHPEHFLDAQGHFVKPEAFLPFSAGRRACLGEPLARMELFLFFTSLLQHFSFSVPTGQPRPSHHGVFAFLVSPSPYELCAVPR
Cytochrome P450 1A2 (Homo sapiens), sequence (P05177 whole entry, looked up): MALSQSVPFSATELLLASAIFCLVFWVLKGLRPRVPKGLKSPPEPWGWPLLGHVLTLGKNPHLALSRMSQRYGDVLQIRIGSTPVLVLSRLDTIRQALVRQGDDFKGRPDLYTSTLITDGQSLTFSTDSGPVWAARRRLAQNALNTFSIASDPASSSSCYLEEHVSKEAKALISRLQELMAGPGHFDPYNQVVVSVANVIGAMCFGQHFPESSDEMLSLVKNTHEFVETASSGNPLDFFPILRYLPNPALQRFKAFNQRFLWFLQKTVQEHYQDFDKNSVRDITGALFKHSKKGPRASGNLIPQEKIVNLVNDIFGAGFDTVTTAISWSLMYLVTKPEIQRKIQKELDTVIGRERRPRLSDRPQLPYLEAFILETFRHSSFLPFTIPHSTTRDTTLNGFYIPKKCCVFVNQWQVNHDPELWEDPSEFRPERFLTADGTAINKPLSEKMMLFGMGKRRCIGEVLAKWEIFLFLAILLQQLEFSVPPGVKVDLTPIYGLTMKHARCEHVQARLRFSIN
Cytochrome P450 2C9 (Homo sapiens), sequence (P11712 whole entry, looked up): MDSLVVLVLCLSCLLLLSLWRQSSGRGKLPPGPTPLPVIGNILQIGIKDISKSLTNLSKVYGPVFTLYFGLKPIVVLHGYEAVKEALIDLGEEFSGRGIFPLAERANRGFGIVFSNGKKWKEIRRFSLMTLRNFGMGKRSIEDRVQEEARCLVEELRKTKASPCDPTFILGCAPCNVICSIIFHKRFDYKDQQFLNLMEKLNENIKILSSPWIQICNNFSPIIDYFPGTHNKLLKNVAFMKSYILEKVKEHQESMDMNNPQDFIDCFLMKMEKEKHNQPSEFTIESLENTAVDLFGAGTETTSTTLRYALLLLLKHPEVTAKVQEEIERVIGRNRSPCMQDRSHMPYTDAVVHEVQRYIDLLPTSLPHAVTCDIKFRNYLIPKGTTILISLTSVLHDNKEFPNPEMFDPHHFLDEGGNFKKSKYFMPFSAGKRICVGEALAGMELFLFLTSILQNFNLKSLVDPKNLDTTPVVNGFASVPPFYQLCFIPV
Cytochrome P450 3A4 (Homo sapiens), sequence (P08684 whole entry, looked up): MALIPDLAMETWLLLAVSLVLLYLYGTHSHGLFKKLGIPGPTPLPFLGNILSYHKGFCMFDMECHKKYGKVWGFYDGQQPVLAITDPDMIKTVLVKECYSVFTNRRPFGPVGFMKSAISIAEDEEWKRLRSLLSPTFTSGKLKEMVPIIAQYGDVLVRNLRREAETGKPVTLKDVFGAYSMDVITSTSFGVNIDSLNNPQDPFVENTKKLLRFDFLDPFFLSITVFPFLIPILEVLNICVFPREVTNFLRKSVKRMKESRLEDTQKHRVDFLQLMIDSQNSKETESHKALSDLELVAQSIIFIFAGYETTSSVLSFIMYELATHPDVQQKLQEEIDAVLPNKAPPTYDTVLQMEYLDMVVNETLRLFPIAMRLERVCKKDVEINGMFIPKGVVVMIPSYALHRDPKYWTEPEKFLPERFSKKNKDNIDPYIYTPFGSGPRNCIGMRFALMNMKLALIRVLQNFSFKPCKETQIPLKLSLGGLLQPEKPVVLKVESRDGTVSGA
Nuclear receptor subfamily 1 group I member 2 (Rattus norvegicus), sequence (Q9R1A7 whole entry, looked up): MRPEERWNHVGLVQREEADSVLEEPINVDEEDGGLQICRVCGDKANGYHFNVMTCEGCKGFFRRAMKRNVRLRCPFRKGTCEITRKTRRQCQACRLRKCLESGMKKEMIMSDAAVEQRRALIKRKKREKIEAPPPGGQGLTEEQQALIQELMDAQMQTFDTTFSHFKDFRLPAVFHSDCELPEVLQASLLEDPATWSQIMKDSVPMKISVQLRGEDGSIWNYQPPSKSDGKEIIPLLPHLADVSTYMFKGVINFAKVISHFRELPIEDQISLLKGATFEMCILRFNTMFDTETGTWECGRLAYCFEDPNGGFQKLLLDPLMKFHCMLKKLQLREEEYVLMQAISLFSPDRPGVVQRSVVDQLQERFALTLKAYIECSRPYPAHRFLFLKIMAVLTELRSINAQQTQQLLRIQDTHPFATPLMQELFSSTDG

CC/C=C\CCCCCO
inactive: Potency [1] | Potency [2] | Potency [3] | Potency [4] | Potency [5] | Potency [6] | Potency [7] | Potency [8] | Potency [9] | Potency [10] | Potency [11] | Potency [12]

CCc1cccc(CC)c1NC(=O)CN(CC(=O)O)CC(=O)O
inactive: Potency [1] | Potency [2] | Potency [3] | Potency [4] | Potency [5] | Potency [6] | max activation [13] -4.1% | Potency [14] | Potency [15] | Potency [7] | Potency [8] | Potency [9] | Potency [10] | Potency [11] | Potency [12]

CCCCCCCCCCCCCC[N+](C)(C)Cc1ccccc1
72.1 µM (active) and inactive: Potency [10]
active: Potency [1] 55.3 µM | Potency [2] 62.1 µM | Potency [3] 43.9 µM and 33.5 µM and 17.8 mM | Potency [5] 69.6 µM | Potency [7] 908 nM and 1.1 µM | Potency [8] 64.3 µM and 20 mM | Potency [11] 993 nM and 1.69 µM and 1000 µM
inactive: Potency [4] | Potency [6] | max activation [13] -5.38% | Potency [14] | Potency [15] | Potency [12]

COC(=O)Nc1nc2ccc(C(=O)c3ccccc3)cc2[nH]1
active: Potency [3] 8.41 µM | Potency [6] 4.22 µM | Potency [15] 5.01 µM | Potency [10] 12.9 µM
inactive: Potency [1] | Potency [2] | Potency [4] | Potency [5] | Potency [8] | Potency [9] | Potency [11] | Potency [12]

Cc1cccc(C)c1NC(=O)c1ccc(N)cc1
inactive: Potency [1] | Potency [2] | Potency [3] | Potency [4] | Potency [5] | Potency [6] | Potency [7] | Potency [8] | Potency [9] | Potency [11]

C=CC(C)(CCC=C(C)C)OC=O (centres undefined)
inactive: Potency [1] | Potency [2] | Potency [3] | Potency [4] | Potency [5] | Potency [6] | Potency [7] | Potency [11]
active: Potency [8] 20 µM | Potency [9] 35.6 µM | Potency [12] 31.7 µM

CCN(CC)c1ccc2c(-c3ccc(S(=O)(=O)O)cc3S(=O)(=O)[O-])c3ccc(=[N+](CC)CC)cc-3oc2c1
inactive: Potency [2] | Potency [4] | Potency [6] | Potency [11]
active: Potency [1] 5.01 µM | Potency [3] 6.31 µM | Potency [5] 8.91 µM | Potency [7] 29.2 µM | Potency [8] 92.2 µM | Potency [9] 16.4 µM | Potency [10] 20.7 µM | Potency [12] 14.6 µM

CCOC(=O)NNc1ccc(N(CC)CC(C)O)nn1 (centres undefined)
inactive: Potency [1] | Potency [2] | Potency [3] | Potency [4] | Potency [5] | Potency [6] | Potency [7] | Potency [9] | Potency [10] | Potency [12]

COC(C)=O
inactive: Potency [1] | Potency [2] | Potency [3] | Potency [4] | Potency [5] | Potency [6] | Potency [7] | Potency [8] | Potency [11] | Potency [12]

O=C(O)CCN(C1(C(=O)NO)CCCC1)S(=O)(=O)c1ccc(Oc2ccc(F)cc2)cc1
inactive: Potency [1] | Potency [2] | Potency [3] | Potency [4] | Potency [5] | Potency [6] | Potency [7] | Potency [8] | Potency [9] | Potency [10] | Potency [11] | Potency [12]

Cc1ccc(-c2ccccc2)cc1
inactive: Potency [1] | Potency [2] | Potency [3] | Potency [4] | Potency [5] | Potency [6] | Potency [7] | Potency [8] | Potency [9] | Potency [10] | Potency [12]

C=C(C)c1cccc(C(=C)C)c1
inactive: Potency [1] | Potency [2] | Potency [3] | Potency [4] | Potency [5] | Potency [6] | Potency [7] | Potency [8] | Potency [9] | Potency [10] | Potency [11] | Potency [12]

c1cnccn1
inactive: Potency [1] | Potency [2] | Potency [3] | Potency [4] | Potency [5] | Potency [6] | Potency [7] | Potency [8] | Potency [9] | Potency [11] | Potency [12]
active: Potency [10] 36.8 µM

CC(C)(c1cc(Br)c(OCC(Br)CBr)c(Br)c1)c1cc(Br)c(OCC(Br)CBr)c(Br)c1 (centres undefined)
inactive: Potency [1] | Potency [2] | Potency [3] | Potency [4] | Potency [5] | Potency [6] | Potency [7] | Potency [8] | Potency [11] | Potency [12]

CN(C)Cc1ccccc1O
inactive: Potency [1] | Potency [2] | Potency [3] | Potency [4] | Potency [5] | Potency [6] | Potency [7] | Potency [8] | Potency [11] | Potency [12]

CC(C)OC(=O)C(O)(CC(=O)O)CC(=O)O
inactive: Potency [1] | Potency [2] | Potency [3] | Potency [4] | Potency [5] | Potency [7] | Potency [11] | Potency [12]
active: Potency [6] 48.6 µM | Potency [8] 35.6 µM | Potency [9] 35.6 µM

O=C(Nc1ccc2c(O)c(N=Nc3ccc(N=Nc4ccc(S(=O)(=O)O)cc4)cc3)c(S(=O)(=O)O)cc2c1)c1ccccc1
active: Potency [1] 8.63 µM | Potency [3] 15.4 µM | Potency [5] 24.3 µM | Potency [7] 35.6 µM | Potency [9] 20 µM | Potency [10] 35.6 µM
inactive: Potency [2] | Potency [4] | Potency [6] | Potency [11]

C=Cc1ccccc1C=C
inactive: Potency [1] | Potency [2] | Potency [3] | Potency [4] | Potency [5] | Potency [8] | Potency [11] | Potency [12]
active: Potency [6] 109 µM | Potency [7] 79.4 µM
